Screening results: PubChem BioAssay, National Center for Advancing Translational Sciences (NCATS)
Shown are actives, neighbours in structure and some others; about 6.5% of the full set was active somewhere.
HT1080-NT tox: kills 2HG-producing HT-1080-NT fibrosarcoma cells; HT-1080-NT fibrosarcoma viability, CellTiter-Glo ATP luminescence, 48 h; Potency, µM (series often up to 46.1 µM), for inactives: at the top dose activity, negative = less viability, usual class: cytotoxic; 360,000 compounds, 1.6% hits;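 also: NT is the 2HG producing partner of a matched IDH1 knockdown line; potency is read from the fitted curve at half-maximal effect; 0% = DMSO-treated cells and -100% = media-only wells without cells; nearly all actives have a fitted effect of over 55% in size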
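Viability by CellTiter-Glo luminescence after 48 h compound exposure at 37C of HT-1080-NT cells (750/well, RPMI, 5% FBS). % activity scaled between DMSO wells and medium-only wells, then curve-fitted and categorized by curve class.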
IL-1B inflam inh: blocks inflammasome-driven IL-1 beta release; 360,000 compounds, 4.7% hits; THP-1 LPS/ATP IL-1B secretion, AlphaLISA, 16 h; hits give low values; activity change, % at 57.5 µM; AID 743279; in the data active = activity change below about -50%; inconclusive = mostly about -30% to -49%; also: % is scaled to controls: 0 for no effect and ±100 for the full control effect
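THP-1 cells pretreated 1 hr with compounds (up to 57.5 uM final), then stimulated with LPS (250 ng/mL final) plus ATP (1.25 mM final); secreted IL-1B measured by AlphaLISA after 16 hr, decreased signal indicating inhibition.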
HT1080 IDH1KD tx: HT-1080 IDH1 knockdown cell toxicity (counter line). Potency, µM (top dose mostly 46.1 µM), inactives show top-dose activity, negative = toxicity, most hits filed as cytotoxic. HT-1080 IDH1 knockdown viability, ATP luminescence, 48 h. 360,000 compounds, 2% hits;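 also: potency is read from the fitted curve at half-maximal effect; 0% = DMSO wells and -100% = cell-free medium wells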
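Using the IDH1-knockdown HT-1080 line run in the same batch and compound series as the NT line, viability after 48 h at 37 °C was determined by CellTiter-Glo luminescence and expressed as % activity.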
HepG2 viability: kills HepG2 cells in TGF-b inhibitor counter-screen; HepG2 CAGA-GFP viability, ATP luminescence, 18 h; Potency, µM (series often up to 46.1 µM), inactives show top-dose activity change, negative = cytotoxicity, actives largely listed as cytotoxic; 410,000 compounds, 0.76% hits; AID 588856; also: potency is read from the fitted curve at half-maximal effect
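CellTiter-Glo luminescence gave cytotoxicity after 18 hours at 37 degrees C. The cells were HepG2 CAGA-GFP in 1% FBS DMEM, stimulated with 500 pg/mL TGF-beta after compound addition. %Activity was normalised to no-cell wells (complete cell-killing) and DMSO (no toxicity), and curves were fitted and classified.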
TGFb SMAD3 inh: TGF-b pathway inhibition; Potency, µM (titrated, usually from 46.1 µM), inactives show at the top dose activity, negative = inhibition, actives largely listed as inhibitors; HepG2 CAGA-GFP TGF-b/SMAD3 reporter, GFP fluorescence, 18 h; TGF-beta stimulated, 500 pg/mL final; 410,000 compounds, 1.2% hits; also: potency is read from the fitted curve at half-maximal effect; % is scaled to controls: 0 for no effect and ±100 for the full control effect; nearly all actives have a fitted effect of over 65% in size
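Using HEPG2 CAGA-GFP reporter cells at 1000 cells/well, we pinned test compounds, stimulated with recombinant TGF-beta (500 pg/mL final) and measured total well GFP after 18 h.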
Giardia kill: Giardia lamblia killing; Giardia lamblia trophozoite viability; activity change, % at 7.66 µM, hits read low; 340,000 compounds, 0.15% hits; in the data active = activity change below about -80%; inconclusive = between about -30% and that limit;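 also: parasites exposed to compound for two days anaerobically before the ATP read; % is scaled to controls: 0 for no effect and ±100 for the full control effect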
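Media and compound were dispensed first, then trophozoites at 100 cells/well; plates sat 48 hrs at 37 deg C without oxygen before ATP luminescence reagent was added and read after 15-30 min at room temperature.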
The depositor's hits bear a star; ? = inconclusive; · = no result shown. Unless noted, calls follow the shape of the dose curve; as a rule, active = well fitted curve in the direction sought with a large enough effect; inconclusive = small, poorly fitted or top-dose-only effect, or another doubt; inactive = no such curve, though single readings can be large; an effect the other way counts as inactive or inconclusive.

SMILES | HT1080-NT tox | IL-1B inflam inh | HT1080 IDH1KD tx | HepG2 viability | TGFb SMAD3 inh | Giardia kill
CC(=O)Oc1ccc(C(=O)Nc2cc(NC(=O)c3ccc(OC(C)=O)cc3)cc(C(=O)NC(C)(C)C)c2)cc1 | -24% | -64* | -26% | -35% | ? | -15
CCCCN(Cc1ccco1)C(=O)c1cc2c(s1)-c1c(C)cccc1OC2 | · | · | · | -22% | ? | ·
COc1cc2nc(N3CCN(C)CC3)nc(NC3CCN(Cc4ccccc4)CC3)c2cc1OC | ? | · | 11µM* | · | · | ·
O=C(Nc1ccc2c(c1)OCO2)c1cccc(F)c1 | 6% | -23 | 2% | -24% | -1% | -22
Cc1ccc(C(=O)N2CCN(c3ccc(NC(=O)COc4ccccc4C)cc3)CC2)cc1 | -22% | -64* | -28% | -19% | -20% | 1
Cc1ccc(-n2nc3c(=O)n(CCCC(=O)NCc4ccccc4C)nc(C)c3c2C)cc1 | -8% | -25 | 8% | -42% | ? | 1
O=c1cc(NCc2ccccc2)c2ccccc2o1 | 7% | -20 | 16% | 9% | 0% | 15
C[C@H](CO)N1C[C@H](C)[C@@H](CN(C)C(=O)Nc2ccccc2)Oc2cc(Br)ccc2S1(=O)=O | -9% | 0 | -9% | -14% | 15% | ·
Cc1cccc(OCCCN2CCOCC2)c1 | -8% | 4 | -9% | 2% | 6% | 1
COc1ccc(/C=N/Nc2cc(OC)ncn2)cc1 | -1% | -6 | -6% | -16% | 7% | -18
O=C(Nc1ccc2c(c1)CCC2)Nc1ccccc1Cl | 26% | -69* | 12% | -28% | -3% | 17
CC(=O)c1cccc(-c2ccnc3c2CC(C(=O)NCCC(F)(F)F)O3)c1 (stereo not drawn) | ? | 74 | 21µM* | 2% | 8% | ·
CC(=O)N/N=C(\C)CCc1ccccc1 | ? | 7 | 5% | 17% | 20% | -21
CCOC(=O)Cn1nc(C)n(-c2c(C)cccc2C)c1=O | 9% | -62* | 2% | 1% | 8% | 2
O=C1C(=O)N(CCCN2CCOCC2)C(c2ccc(F)cc2)/C1=C(/O)c1ccccc1 (stereo not drawn) | 1% | -3 | 0% | -30% | 7% | 11
Cn1cc(C(=O)N2CCN(c3cccc(C(F)(F)F)c3)CC2)c2c3ccccc3n(C)c2c1=O | · | · | · | -106% | ? | ·
Cc1cccc(Nc2cc(C)c3c(O)cccc3n2)c1C | ? | -101* | ? | -87% | ? | -1
CC(C)c1ccc(CNCc2ccccc2)cc1 | 2% | -51* | -1% | -23% | -2% | 24
CC[N+]1(C)CCC(O)(c2ccc(OC)cc2)C(C(=O)c2ccc(OC)cc2)C1 (stereo not drawn) | ? | -78* | 4.6µM* | -101% | ? | 8
CSCCC(C(=O)NCc1ccccc1)n1c(C2CCN(C(C)=O)CC2)nc2ccccc21 (stereo not drawn) | 13% | -52* | 17% | · | · | ·
c1ccc(-c2nc(N3CCCCCC3)c3ccccc3n2)nc1 | -28% | -84* | ? | 7% | 0% | -20
CCOC(=O)c1cnc2ccc(OCC)cc2c1NCCc1ccc(OC)c(OC)c1 | · | · | · | -48% | 13µM* | ·
COc1ccc(OC)c(C(=O)NC(CC(N)=O)c2ccc(N3CCC(N4CCCC4)CC3)c([N+](=O)[O-])c2)c1 (stereo not drawn) | -2% | 13 | -3% | -16% | -9% | -4
O=C1C2C3C=CC(C3)C2C(=O)N1Nc1c(Cl)cc(Cl)cc1Cl (stereo not drawn) | 6% | 0 | -1% | 8% | -3% | 12
CC(C)(C)C1CCC(CN2CCC(CN3C(=O)C(=O)NC[C@@H]3Cc3ccccc3)CC2)CC1 (stereo partly drawn) | 0% | -56* | 5% | 1% | 8% | -3
